An excerpt weighted towards active compounds, which were near 3.6% of everything screened.
D1 agonist – activates the human D1 dopamine receptor; HEK293 T-REx D1 cells, calcium flux, agonist mode; actives 1% (n = 360,000); activation, % at 2 µM; P21728; AID 504660; in the data active = activation above about 30%; note: 0% is about no effect
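Agonism was scored from calcium flux recorded over 180 s (1 read/s) after pintool compound addition, following a 10-cycle baseline. Cells were inducible force-coupled HEK293 TREx D1, plated overnight at 30 C and loaded with no-wash calcium dye.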
LDHA inh – LDHA (human) enzyme inhibition. purified LDHA, NADH/diaphorase-resazurin fluorescence; stronger effect = lower value. activity change, % (values are at about 110 or 230 µM). actives 0.15% (n = 480,000). AID 1347041; in the data active = activity change below about -30%; inconclusive = mostly about -25% to -30%;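 note: plate controls were DMSO wells for no effect and wells without enzyme for full effect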
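Human LDH5 at 2 nM final in Tris HCl pH 7.4 with 0.06 mM NADH and 0.2 mM pyruvate, reacted 5 minutes at room temperature. Remaining NADH coupled via diaphorase/resazurin; resorufin fluorescence read at 0 and 20 minutes, normalized to enzyme-free and DMSO wells.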
TRHR agonist-1 – TRH receptor (human) agonism. TRHR cells, calcium flux fluo-8, FDSS agonist mode. AID 493084. actives 0.18% (n = 360,000). P34981. activation, % at 2 µM; in the data active = activation above about 30%; note: 0% is about no effect
Target sequence (P34981 whole entry, looked up): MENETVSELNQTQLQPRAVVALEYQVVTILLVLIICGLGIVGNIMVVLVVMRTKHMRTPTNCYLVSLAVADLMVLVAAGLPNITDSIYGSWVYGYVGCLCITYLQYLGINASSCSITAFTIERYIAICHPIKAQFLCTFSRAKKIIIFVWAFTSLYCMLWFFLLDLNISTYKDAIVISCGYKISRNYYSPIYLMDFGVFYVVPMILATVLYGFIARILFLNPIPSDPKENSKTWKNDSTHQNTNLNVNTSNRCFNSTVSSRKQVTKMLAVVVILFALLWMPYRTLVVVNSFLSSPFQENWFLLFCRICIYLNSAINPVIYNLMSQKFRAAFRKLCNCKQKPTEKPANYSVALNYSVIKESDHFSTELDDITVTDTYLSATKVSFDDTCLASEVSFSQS
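Read-out: compound-evoked intracellular calcium rise in TRHR cells, fluo-8 dye, kinetic FDSS fluorescence at 1 s/cycle following a 10-cycle baseline. Cells cultured overnight before dye loading (30 min–1.5 h, RT).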
D1 PAM – potentiators of human D1 dopamine receptor | HEK293 TREx D1 cells, calcium flux, dopamine EC20 potentiation | potentiation, % at 10 µM | P21728 | actives 0.036% (n = 360,000); in the data active = potentiation above about 30%; note: 0% is about no effect
D1 antagonist – antagonists of human D1 dopamine receptor; HEK293 TREx D1 cells, calcium flux, dopamine EC80; stronger effect = lower value; activity change, negative = inhibition, % at 10 µM; P21728; actives 3.2% (n = 360,000); in the data active = activity change below about -30%; note: % is set by controls: 0 for no effect and ±100 for the full control effect
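Allosteric or orthosteric antagonism assessed as attenuation of the calcium response to EC80 dopamine, added 180 s after compound, in induced HEK293 Trex D1 cells loaded with no-wash calcium dye.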
TRHR enhancer-1 – allosterically enhances the human TRH receptor; TRHR cells, fluo-8 calcium fluorescence, EC20 TRH enhancement; actives 0.66% (n = 360,000); P34981; enhancement, % at 2 µM; in the data active = enhancement above about 30%; note: 0% is about no effect
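TRHR-expressing cells loaded with fluo-8 calcium dye were read kinetically (ex 480/em 530) during compound addition, then stimulated with an EC20 of TRH (10 nM final). Enhancement of the Gq-mediated intracellular calcium response was scored.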
TRHR enhancer-2 – human TRH receptor allosteric enhancement confirmation; shares compounds with TRHR enhancer-1; TRH receptor cell assay, enhancer confirmation qHTS; activity change, negative = inhibition, % at 46.1 µM; 970 tested, under 10 active; AID 493076;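 note: compound effect scored on response to added TRH at EC20 of 10 nM; 0% is about no effect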
TRHR agonist-2 – human TRH receptor agonism confirmation. TRHR-expressing cells, agonist activation read-out. AID 493078. shares compounds with TRHR enhancer-1. actives 8% (n = 970). Potency, µM (series often up to 46.1 µM), without a hit: at the highest dose activation, actives largely listed as activators; note: potency is the fitted concentration of half-maximal effect; 0% is about no effect; nearly all actives have a fitted effect of over 75% in size
Starred values were filed as active, the others as inactive; ? = inconclusive; . = no result shown. Unless noted, calls come from the whole dose curve; as a rule, active = well fitted curve in the direction sought with a large enough effect; inconclusive = small, poorly fitted or top-dose-only effect, or another doubt; inactive = no such curve, though single readings can be large; an effect the other way counts as inactive or inconclusive.

SMILES	D1 agonist	LDHA inh	TRHR agonist-1	D1 PAM	D1 antagonist	TRHR enhancer-1	TRHR enhancer-2	TRHR agonist-2
C[N+](C)(C)CCOC(N)=O	9	-4	29	-4	2	4	3	4%
CCOC(=O)CN1C(=O)S/C(=C/C=C/c2ccc(N(C)C)cc2)C1=O	105*	-5	32*	-6	-18	-6	-1	?
N#CCCN1CCN(C(C(=O)O)c2cn(CCC(=O)O)c3cc(F)ccc23)CC1 (stereo not drawn)	.	4	.	.	.	.	.	.
NC(=O)c1ccc[n+]([C@H]2O[C@@H](COP(=O)([O-])OP(=O)(O)OC[C@H]3O[C@@H](n4cnc5c(N)ncnc54)[C@H](O)[C@@H]3O)[C@H](O)[C@@H]2O)c1	190*	-2	27	23	20	9	-1	?
CN(C)c1ccc(/C=C/c2nc3ccccc3c(=O)[nH]2)cc1	39*	-3	59*	-2	-12	-2	?	21µM*
CC(OC(=O)Cc1cccc(C(F)(F)F)c1)C(=O)Nc1ccc(Cl)cn1 (stereo not drawn)	5	-5	-1	-5	-2	0	.	.
Cc1csc(NC(=O)CSc2nc(=O)[nH]c3c2CCCC3)n1	6	-14	0	-3	11	66*	-7	1%
Cc1cc(O)c(C2(C(F)(F)F)NCCNC2=O)cc1C (stereo not drawn)	4	0	2	-5	2	43*	-3	0%
O=C(NNC(=O)c1nn(-c2ccc(F)cc2)ccc1=O)c1ccc(C(F)(F)F)cc1	1	0	-1	-2	-1	45*	-7	2%
CCCc1cc(C(=O)N2CCCC(C(=O)c3cccc4ccccc34)C2)n(C)n1 (stereo not drawn)	4	1	-1	-4	-3	46*	-9	1%
CC(C)Oc1ccc(/C=C(/NC(=O)c2ccccc2)C(=O)NCCC(=O)O)cc1	1	-11	0	-1	-16	47*	-2	0%
Cc1cc(C)c2nc(SC(C)C(=O)NCC(=O)Nc3ccc(F)c(F)c3F)cc(C)c2c1 (stereo not drawn)	3	-5	-2	27	-7	-5	.	.
Cc1c(CC(=O)O)c(=O)oc2cc(OCc3ccc4ccccc4c3)ccc12	.	-13	.	.	.	.	.	.
CCOC(=O)C1=C(C)NC(=O)NC1/C=C\c1ccccc1 (stereo not drawn)	2	-4	0	3	-13	5	.	.
CC(C)(C)c1ccc(-c2csc(NNC3=NCCCCC3)n2)cc1	0	-11	0	1	.	55*	7	6%
CSc1nc(-c2ccc(C)cc2)c(C#N)c(N2CCN(C)CC2)n1	.	2	.	.	.	.	.	.
CC(=O)c1ccc(SCC(=O)Nc2ccc(N3CCCC3=O)c(C)c2)c(F)c1	.	1	.	.	.	.	.	.
CCOc1ccc(S(=O)(=O)Nc2cccc(C(=O)NCC3CCCO3)c2)cc1 (stereo not drawn)	3	-5	0	-8	-39*	47*	-9	1%
Cc1cc(C)c(OCC(=O)Nc2ccc(S(=O)(=O)N3CCOCC3)cc2)c(C)c1	28	-6	1	-2	-2	41*	-9	1%
CCCCc1nn2cc(-c3ccc(C)cc3)nc2s1	.	1	.	.	.	.	.	.
CC1CN(c2ccc([N+](=O)[O-])c(NCCOc3ccccc3)c2)CC(C)N1 (stereo not drawn)	17	-1	2	-10	-15	3	.	.
CCCCn1nnnc1NCc1ccc(OC)c(OC)c1OC	3	-12	0	0	26	45*	-3	2%
NC(=O)CC(NC(=O)Cc1ccc(Br)cc1)c1ccc(N2CCC(Br)CC2)c([N+](=O)[O-])c1 (stereo not drawn)	2	-22	0	-1	15	52*	-13	-1%
CN1CCN(Cn2cc(/C=C/C(=O)c3ccccc3)c3ccccc32)CC1	6	0	1	-5	-5	3	.	.
COc1ccc(C(=O)NCc2nnnn2-c2ccc(C)c(C)c2)cc1	0	2	-1	-2	-2	68*	-3	0%
SMILES	D1 agonist	LDHA inh	TRHR agonist-1	D1 PAM	D1 antagonist	TRHR enhancer-1	TRHR enhancer-2	TRHR agonist-2
COc1ccc(-c2cc(C(=O)NCCN3CCOCC3)c3cc(C(C)C)ccc3n2)cc1	4	-1	3	1	2	47*	1	1%
CCOC(=O)C1=C(C)N(c2ccc3c(c2)OCO3)C(=O)NC1c1ccc(F)cc1F (stereo not drawn)	.	-4	.	.	.	.	.	.
CCCN1CCC(CCOc2ccccc2)(C(=O)OCC)CC1	3	-5	0	-2	2	56*	-4	1%
O=C(CCc1ccccc1)OCC(=O)c1ccc2c(c1)OCCCO2	.	-2	.	.	.	.	.	.
COc1ccc(C2(C(=O)NC(C)C)CCCC2)cc1OC	2	-7	0	7	-12	52*	-5	0%
CCO[C@H]1OC(C(=O)NC2CC2)=C[C@@H](C)[C@@H]1CCCO	-3	0	-1	5	16	44*	-1	-1%
CCC(C)(C)NC(=O)C(c1cccn1C)N(C(=O)Cn1nnc2ccccc21)c1ccc(F)cc1 (stereo not drawn)	6	-6	29	1	2	-17	-4	?
COc1ccccc1NC(=O)c1ccc(NC(=O)COC(=O)c2ccc(O)cc2)cc1	2	-9	0	6	4	1	.	.
Nc1nnc(-c2cc3c(ccc4ccccc43)oc2=O)s1	49*	.	41*	12	-9	-1	7	?
Cc1ccc(Cl)cc1N1CCN(C(=O)c2ccc3nc[nH]c3c2)CC1	7	-5	1	-5	-1	2	.	.
COC(=O)c1cccc(NC(=O)CN2CCc3ccccc3C2)c1	3	-1	0	0	-9	71*	-4	6%
CCOC(=O)N1CCN(C(=O)c2ccc(N3CCCC3=O)cc2)CC1	1	-2	1	4	-7	0	.	.
O=C(O)C1CC=CCC1C(=O)NCCCN1CCCC1=O (stereo not drawn)	4	-1	0	2	-14	45*	1	-1%
Cc1ccccc1C(=O)NC(NC(=S)Nc1ccc(S(N)(=O)=O)cc1)C(Cl)(Cl)Cl (stereo not drawn)	2	-15	1	3	5	3	.	.
Nc1nc(SCC(=O)N2CCOCC2)[nH]c(=O)c1-c1ccccc1	3	-3	1	-1	7	65*	7	0%
CC(C)N1CCN(Cc2ccncc2)CC1CCO (stereo not drawn)	3	-6	1	-4	4	-6	.	.
